The text below walks through data of PubChem BioAssay (EPA / NIEHS).

SMILES strings stand for the structures. Results filed as inconclusive are left out. Active and inactive are the calls of the source. How the source made its calls: active means hit-call score of the fitted dose curve at least 0.9, where 1 is the maximum; inconclusive means response in the unintended direction; inactive means score below 0.9.

The target of assay [1] is rat Opioid Receptor, Non-selective Binding, Oprm1 (gene 25601) (UniProt P33535). In words: NVS_GPCR_rOpiate_NonSelective: NovaScreen (NVS) G Protein-Coupled Receptor Assay for rat Opioid Receptor, Non-selective Binding (AID 2283318). Put shortly: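 Rat forebrain membranes, cell-free radioligand binding with filter-based scintillation counting, read 1.5 h after dosing. Primary screen in duplicate at 25 uM; actives retested in concentration series. Loss of signal versus DMSO baseline scored.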

Assay [2] has as its target rat Glutamate, AMPA Site (AMPA), Gria1 (gene 50592) (UniProt P19490). Nature of the assay: NVS_LGIC_rAMPA: NovaScreen (NVS) Ligand-Gated Ion Channel Assay for rat Glutamate, AMPA Site (AMPA) (AID 2283324). Put shortly:
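Rat forebrain membranes; radioligand binding read 1 h after dosing by filtration and scintillation counting. Duplicate single-point screen at 25 uM, then concentration-response to 50 uM for threshold hits (e.g. 30% inhibition); loss of signal vs DMSO.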

Assay [3] has as its target Sodium channel protein type 1 subunit alpha (Rattus norvegicus) (UniProt P04774). In words: NVS_IC_rNaCh_site2: NovaScreen (NVS) Ion Channel Assay for rat Sodium Channel, Site 2 (NaCh) (AID 2283322).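 Further: hit means loss of radioligand binding signal relative to DMSO so AC50 marks displacement.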 Put shortly:
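Membranes: rat forebrain. Format: competitive radioligand displacement, filter separation, scintillation readout, 1 h exposure. Primary screen in duplicate at 25 uM; actives retested in concentration series.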

In another assay the target is Adra2b (gene 24174) (UniProt P19328). In words: NVS_GPCR_rmAdra2B: NovaScreen (NVS) G Protein-Coupled Receptor Assay for hybird cells Adrenergic, Alpha 2B Receptor (Adra2B) (AID 2283306). Put shortly:
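Radioligand filter-binding assay on membrane proteins from neuroglioma/blastoma hybrid cells (rodent), 1 h after dosing; scintillation counting, loss of signal vs DMSO. Primary screen in duplicate at 25 uM, actives then run in concentration series.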

In assay [4] the target is rat Opioid Receptor, Non-selective Sodium (Na+) Binding, Oprm1 (gene 25601) (UniProt P33535). In words: NVS_GPCR_rOpiate_NonSelectiveNa: NovaScreen (NVS) G Protein-Coupled Receptor Assay for rat Opioid Receptor, Non-selective Sodium (Na+) Binding (AID 2283311). Put shortly: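 Rat forebrain membranes, radioligand displacement with filter scintillation counting, 1.5 h incubation. Screened in duplicate at 25 µM; hits then run in concentration-response up to 50 µM; loss of binding fitted versus DMSO.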

In assay [5] the target is rat Neurokinin-3 Receptor (NK3), Tacr3 (gene 24808) (UniProt P16177). In words: NVS_GPCR_rNK3: NovaScreen (NVS) G Protein-Coupled Receptor Assay for rat Neurokinin-3 Receptor (NK3) (AID 2283310). Put shortly:
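Rat cortical membranes; radioligand binding with filtration and scintillation counting, 2 h after dosing. Primary screen in duplicate at 25 uM, then concentration-response up to 50 uM; loss of binding signal relative to DMSO.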

Assay [6] can be described thus: NVS_IC_rCaDHPRCh_L: NovaScreen (NVS) Ion Channel Assay for rat Calcium Channel, Type L, Dihydropyridine Site (CaDHPRCh_L) (AID 2283320). Put shortly: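 Radioligand binding to dihydropyridine site on rat cortical membranes, filter-based scintillation counting, 1 h after dosing. Screened in duplicate at 25 uM; actives rerun in concentration-response up to 50 uM. Loss of signal versus DMSO baseline.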

For assay [7], the target named is rat Neonicotinoid receptor (NNR), Chrna7 (gene 25302) (UniProt Q05941). In words: NVS_LGIC_rNNR_BungSens: NovaScreen (NVS) Ligand-Gated Ion Channel Assay for rat Neonicotinoid receptor (NNR) (AID 2283315). Put shortly:
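Radioligand displacement binding on rat cortical membranes, 2.5 h incubation, filtration and scintillation counting. Loss of specific binding fitted relative to DMSO.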

In assay [8] the target is rat Glutamate, NMDA Agonist Site (GluNMDA), Grin1 (gene 24408) (UniProt P35439). In words: NVS_LGIC_rGluNMDA_Agonist: NovaScreen (NVS) Ligand-Gated Ion Channel Assay for rat Glutamate, NMDA Agonist Site (GluNMDA) (AID 2283327). Put shortly:
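Rat forebrain membranes, radioligand binding in the agonist-site protocol; 1 h after dosing; filter-based scintillation counting. Single-concentration duplicate screen at 25 uM, then concentration-response up to 50 uM for actives; gain-of-signal vs DMSO.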

Assay [9] deals with human Constitutive Androstane Receptor (CAR), NR1I3 (gene 9970) (UniProt Q14994). Nature of the assay: NVS_NR_hCAR_Agonist: NovaScreen (NVS) Nuclear Receptor Binding Assay for human Constitutive Androstane Receptor Agonism (CAR) (AID 2283328). Put shortly:
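Cell-free TR-FRET binding readout with extracted human CAR protein, read 1 h after dosing. Gain of signal fitted against DMSO baseline. Single-concentration duplicates at 25 uM, then concentration-response up to 50 uM for actives.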

Assay [10] addresses rat Histamine Receptor (H3), Hrh3 (gene 85268) (UniProt Q9QYN8). Nature of the assay: NVS_GPCR_rH3: NovaScreen (NVS) G Protein-Coupled Receptor Assay for rat Histamine Receptor (H3) (AID 2283303). Put shortly: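 Rat forebrain membranes incubated 1 h with compound; radioligand displacement measured by filter-based scintillation counting. Single-concentration duplicates at 25 µM, then concentration-response up to 50 µM, relative to DMSO.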

Assay [11] addresses rat Somatostatin Receptor (SST), Sstr1 (gene 25033) (UniProt P28646). Nature of the assay: NVS_GPCR_rSST: NovaScreen (NVS) G Protein-Coupled Receptor Assay for rat Somatostatin Receptor (SST) (AID 2283314). Put shortly: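 Rat forebrain membranes; radioligand displacement read by filter-based scintillation counting 1 h after dosing. Primary screen in duplicate at 25 uM. Actives (e.g., 30% inhibition) were rerun as concentration-response to 50 uM max and fitted against DMSO.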

Assay [12] deals with bovine Gamma-Aminobutyric Acid Type A Receptor BDZ, alpha 5 site (GABARa5), GABRA5 (gene 523515) (UniProt Q08E50). Nature of the assay: NVS_LGIC_bGABARa5: NovaScreen (NVS) Ligand-Gated Ion Channel Assay for bovine Gamma-Aminobutyric Acid Type A Receptor BDZ, alpha 5 site (GABARa5) (AID 2283323). Put shortly:
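Radioligand competitive displacement binding on bovine hippocampal membranes, read 1 hr after dosing by filter-based scintillation counting. Primary screen at 25 uM in duplicate; actives (e.g. ≥30% inhibition) then run in concentration-response up to 50 uM.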

Adra2b (gene 24174), sequence (P19328 whole entry, looked up): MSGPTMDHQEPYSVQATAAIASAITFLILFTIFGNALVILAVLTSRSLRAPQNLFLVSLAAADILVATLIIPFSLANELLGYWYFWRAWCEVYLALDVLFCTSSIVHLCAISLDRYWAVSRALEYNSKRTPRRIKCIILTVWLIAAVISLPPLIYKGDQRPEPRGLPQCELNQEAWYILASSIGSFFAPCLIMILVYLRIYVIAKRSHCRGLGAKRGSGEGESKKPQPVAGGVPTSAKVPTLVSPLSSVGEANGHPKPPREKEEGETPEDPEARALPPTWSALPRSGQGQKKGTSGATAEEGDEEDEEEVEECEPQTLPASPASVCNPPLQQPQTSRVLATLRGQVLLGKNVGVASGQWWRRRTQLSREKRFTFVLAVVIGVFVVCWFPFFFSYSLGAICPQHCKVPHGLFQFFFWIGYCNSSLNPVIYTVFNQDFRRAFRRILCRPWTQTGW
rat Opioid Receptor, Non-selective Sodium (Na+) Binding, Oprm1 (gene 25601), sequence (P33535 whole entry, looked up): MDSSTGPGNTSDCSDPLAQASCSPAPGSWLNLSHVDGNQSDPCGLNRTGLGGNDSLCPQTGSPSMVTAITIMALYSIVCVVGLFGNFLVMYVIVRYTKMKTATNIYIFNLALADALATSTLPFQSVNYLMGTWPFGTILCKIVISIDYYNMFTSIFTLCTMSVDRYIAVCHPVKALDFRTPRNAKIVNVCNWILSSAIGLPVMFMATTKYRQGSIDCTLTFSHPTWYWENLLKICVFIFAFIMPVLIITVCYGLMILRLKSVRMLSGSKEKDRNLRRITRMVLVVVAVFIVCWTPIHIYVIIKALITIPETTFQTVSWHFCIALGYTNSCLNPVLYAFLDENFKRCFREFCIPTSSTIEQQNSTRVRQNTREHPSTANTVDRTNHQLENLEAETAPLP
rat Opioid Receptor, Non-selective Binding, Oprm1 (gene 25601), sequence (P33535 whole entry, looked up): as above
rat Somatostatin Receptor (SST), Sstr1 (gene 25033), sequence (P28646 whole entry, looked up): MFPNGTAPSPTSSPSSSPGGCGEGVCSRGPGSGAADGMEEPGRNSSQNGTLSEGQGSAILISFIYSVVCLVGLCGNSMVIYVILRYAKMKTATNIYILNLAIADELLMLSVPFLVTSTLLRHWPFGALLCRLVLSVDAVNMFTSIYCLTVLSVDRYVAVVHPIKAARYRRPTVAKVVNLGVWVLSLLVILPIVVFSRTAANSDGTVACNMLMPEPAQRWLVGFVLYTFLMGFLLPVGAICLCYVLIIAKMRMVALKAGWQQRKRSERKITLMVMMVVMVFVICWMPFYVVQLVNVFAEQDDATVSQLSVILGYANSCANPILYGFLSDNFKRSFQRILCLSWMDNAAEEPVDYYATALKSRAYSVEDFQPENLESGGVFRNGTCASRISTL
rat Glutamate, AMPA Site (AMPA), Gria1 (gene 50592), sequence (P19490 whole entry, looked up): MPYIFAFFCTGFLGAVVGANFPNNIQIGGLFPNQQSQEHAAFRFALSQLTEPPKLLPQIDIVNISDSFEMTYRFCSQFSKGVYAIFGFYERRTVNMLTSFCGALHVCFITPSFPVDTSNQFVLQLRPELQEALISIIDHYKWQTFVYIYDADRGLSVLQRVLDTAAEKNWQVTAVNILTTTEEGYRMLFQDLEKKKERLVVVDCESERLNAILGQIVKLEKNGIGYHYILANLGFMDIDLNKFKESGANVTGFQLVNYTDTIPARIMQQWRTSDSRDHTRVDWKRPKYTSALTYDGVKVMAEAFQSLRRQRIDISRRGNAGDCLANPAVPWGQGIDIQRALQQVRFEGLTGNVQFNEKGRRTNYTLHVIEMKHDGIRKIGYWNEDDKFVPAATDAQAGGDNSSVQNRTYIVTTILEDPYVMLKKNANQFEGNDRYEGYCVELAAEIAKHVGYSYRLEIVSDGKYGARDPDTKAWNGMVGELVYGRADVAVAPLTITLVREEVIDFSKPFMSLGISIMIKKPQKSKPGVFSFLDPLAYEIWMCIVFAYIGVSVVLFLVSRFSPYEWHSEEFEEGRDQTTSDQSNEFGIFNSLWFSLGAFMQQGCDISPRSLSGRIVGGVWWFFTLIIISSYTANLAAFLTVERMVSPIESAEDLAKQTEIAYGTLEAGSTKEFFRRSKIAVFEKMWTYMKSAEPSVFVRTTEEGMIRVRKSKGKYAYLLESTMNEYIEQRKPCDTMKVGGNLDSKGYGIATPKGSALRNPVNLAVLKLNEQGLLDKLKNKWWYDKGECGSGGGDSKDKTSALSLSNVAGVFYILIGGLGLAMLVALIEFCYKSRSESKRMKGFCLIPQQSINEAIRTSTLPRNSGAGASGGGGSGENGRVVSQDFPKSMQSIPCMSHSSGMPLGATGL
rat Neonicotinoid receptor (NNR), Chrna7 (gene 25302), sequence (Q05941 whole entry, looked up): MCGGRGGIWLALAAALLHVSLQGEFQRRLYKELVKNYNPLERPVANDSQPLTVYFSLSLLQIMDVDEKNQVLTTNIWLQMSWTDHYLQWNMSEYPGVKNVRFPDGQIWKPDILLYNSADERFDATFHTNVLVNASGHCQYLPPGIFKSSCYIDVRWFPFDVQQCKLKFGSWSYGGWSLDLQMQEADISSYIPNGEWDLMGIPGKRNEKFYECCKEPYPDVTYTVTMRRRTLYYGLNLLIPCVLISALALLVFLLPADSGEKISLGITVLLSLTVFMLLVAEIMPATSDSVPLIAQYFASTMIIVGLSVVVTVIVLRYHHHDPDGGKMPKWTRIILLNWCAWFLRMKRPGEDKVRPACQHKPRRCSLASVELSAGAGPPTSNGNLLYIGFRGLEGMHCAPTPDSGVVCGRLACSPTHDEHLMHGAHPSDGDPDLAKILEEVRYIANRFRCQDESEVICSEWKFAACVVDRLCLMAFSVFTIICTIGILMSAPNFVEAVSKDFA
rat Neurokinin-3 Receptor (NK3), Tacr3 (gene 24808), sequence (P16177 whole entry, looked up): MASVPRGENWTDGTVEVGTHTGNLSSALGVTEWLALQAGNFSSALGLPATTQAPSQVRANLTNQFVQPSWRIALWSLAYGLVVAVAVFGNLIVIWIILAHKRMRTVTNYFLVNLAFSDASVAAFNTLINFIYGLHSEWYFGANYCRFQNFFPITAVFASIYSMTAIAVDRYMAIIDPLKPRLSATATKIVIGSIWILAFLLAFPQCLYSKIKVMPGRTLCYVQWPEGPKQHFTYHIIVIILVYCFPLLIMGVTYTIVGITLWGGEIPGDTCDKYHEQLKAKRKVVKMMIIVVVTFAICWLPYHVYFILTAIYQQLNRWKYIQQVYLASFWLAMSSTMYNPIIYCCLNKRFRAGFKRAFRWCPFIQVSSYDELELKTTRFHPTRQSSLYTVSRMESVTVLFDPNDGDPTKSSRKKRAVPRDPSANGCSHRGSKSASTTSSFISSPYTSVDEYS
human Constitutive Androstane Receptor (CAR), NR1I3 (gene 9970), sequence (Q14994 whole entry, looked up): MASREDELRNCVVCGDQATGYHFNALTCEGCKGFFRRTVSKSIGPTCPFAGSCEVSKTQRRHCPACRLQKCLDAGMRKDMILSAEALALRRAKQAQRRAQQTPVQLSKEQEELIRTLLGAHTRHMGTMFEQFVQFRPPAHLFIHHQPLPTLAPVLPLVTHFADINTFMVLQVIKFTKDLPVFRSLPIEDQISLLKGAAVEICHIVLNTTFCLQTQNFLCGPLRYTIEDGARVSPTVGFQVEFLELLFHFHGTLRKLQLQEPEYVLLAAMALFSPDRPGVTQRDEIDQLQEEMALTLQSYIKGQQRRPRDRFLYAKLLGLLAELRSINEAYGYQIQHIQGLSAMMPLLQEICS
rat Histamine Receptor (H3), Hrh3 (gene 85268), sequence (Q9QYN8 whole entry, looked up): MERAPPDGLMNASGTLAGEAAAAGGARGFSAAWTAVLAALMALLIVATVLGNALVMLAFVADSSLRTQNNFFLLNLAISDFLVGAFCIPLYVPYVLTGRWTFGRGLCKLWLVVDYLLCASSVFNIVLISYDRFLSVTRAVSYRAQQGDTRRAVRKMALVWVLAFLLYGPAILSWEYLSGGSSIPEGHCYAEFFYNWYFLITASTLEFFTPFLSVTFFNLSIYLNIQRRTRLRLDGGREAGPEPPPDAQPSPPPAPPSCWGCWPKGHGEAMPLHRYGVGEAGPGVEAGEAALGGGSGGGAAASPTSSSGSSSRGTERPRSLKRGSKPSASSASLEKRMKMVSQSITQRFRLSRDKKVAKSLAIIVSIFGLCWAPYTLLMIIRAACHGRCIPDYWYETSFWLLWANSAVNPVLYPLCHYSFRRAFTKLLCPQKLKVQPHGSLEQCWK
bovine Gamma-Aminobutyric Acid Type A Receptor BDZ, alpha 5 site (GABARa5), GABRA5 (gene 523515), sequence (Q08E50 whole entry, looked up): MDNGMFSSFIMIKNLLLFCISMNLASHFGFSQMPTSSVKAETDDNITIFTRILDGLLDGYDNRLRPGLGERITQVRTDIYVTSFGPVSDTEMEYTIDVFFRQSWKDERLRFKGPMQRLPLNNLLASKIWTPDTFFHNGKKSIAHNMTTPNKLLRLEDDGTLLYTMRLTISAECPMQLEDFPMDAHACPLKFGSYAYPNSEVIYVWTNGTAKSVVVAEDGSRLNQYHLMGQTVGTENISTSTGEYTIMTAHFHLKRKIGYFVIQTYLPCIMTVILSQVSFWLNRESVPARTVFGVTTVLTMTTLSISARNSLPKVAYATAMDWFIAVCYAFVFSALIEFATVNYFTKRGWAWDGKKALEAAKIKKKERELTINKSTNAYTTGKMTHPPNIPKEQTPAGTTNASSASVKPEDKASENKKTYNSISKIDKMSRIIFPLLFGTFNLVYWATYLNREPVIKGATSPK

In the case of `Cc1cc(NC(=O)C(=O)O)cc(C)c1Oc1ccc(O)c2c1CCC2`, the call in assay [1] and in assay [2] was inactive.
Turning to `CCOC(=O)CCC(=O)OCC`, the compound was called inactive in [3].
As usually defined, the AC50 is the midpoint of the concentration-response curve, whichever way the signal moves. On to `NC(=O)Cn1c(=O)cc(CCN2CCN(c3nccc4sccc34)CC2)c2ccc(F)cc21`, for which the values for the AC50 (with Adra2b (gene 24174); in assay [4]; in assay [1]) were 0.131 µM (active), 1.38 µM (active) and 1.45 µM (active), respectively. Also, the result in [3] was inactive.
For `CCOc1ccc2c(c1)C(C)=CC(C)(C)N2`, the result in assay [2] was inactive.
Regarding `CCc1c(C(=O)NN2CCCCC2)nn(-c2ccc(Cl)cc2Cl)c1-c1ccc(Br)cc1`, the compound was classed as inactive in assay [5] and in [6]. Besides, the AC50 in assay [3] was 11.5 µM (active).
For the compound `Cc1nc(-c2ccc3c(c2)CCN(CCC2CCC(NC(=O)/C=C/c4ccc(F)cc4)CC2)CC3)no1` (stereo not given), in [7], the compound was classed as inactive. The AC50 in [3] is 0.265 µM (active).
With `Oc1ccc2c(c1)OC[C@@H](N1CCC(O)(c3ccc(F)cc3)CC1)[C@H]2O`, the outcome in [4], in assay [1], in assay [3], in assay [8] and in assay [9] was inactive.
`CNCc1cc(F)ccc1Oc1ccc(Cl)c(Cl)c1`: the compound was called inactive in assay [10]. For the same compound, the AC50 with Adra2b (gene 24174) is 8.41 µM (active); in assay [4], 25 µM (active); in [7], 28.5 µM (active).
For `Cc1cc(=O)[nH]c(=S)[nH]1`, in assay [11], the AC50 was 13.2 µM (active). Moreover, the result in assay [6] was inactive.
Consider `CNC(=O)[C@H]1O[C@@H](n2cnc3c(NCc4cc(Cl)ccc4OCc4cc(C)no4)ncnc32)[C@H](O)[C@@H]1N`, for which the call with Adra2b (gene 24174) was inactive. The AC50 in assay [11] was 37.9 µM (active).
For `CCCCc1ccc2c(n1)[C@@H](c1ccc(OC)cc1C[C@H](C)C(=O)O)[C@H](C(=O)O)[C@H]2c1ccc2c(c1)OCO2`, in assay [12], the AC50 was 27.5 µM (active).
Take `O=C(N[C@@H](Cc1ccccc1)[C@@H](O)C(=O)N1C[C@@H](O)[C@@H](O)C1)c1cc2cc(Cl)ccc2[nH]1`: the concentration at half-maximal activity (AC50) was 19.4 µM (active) in assay [4] and 25 µM (active) in [1]. The outcome in assay [3] was inactive.
